Shown is part of a subset that was picked to be rich in hits.
CD40 NFkB inh – CD40 pathway inhibition in BL2 cells; inhibition, % at 10 µM; BL2 NF-kB luciferase reporter, CD40L-induced, 4 h; 83,000 compounds, 0.94% hits; AID 1053188;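 active means mean inhibition of at least 50% with a set share of replicates also reaching that level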;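 further: 0% = neutral control wells and 100% = IKK inhibitor VII at 50 µM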
* marks the source's active call; other numbers are inactive results; ! = a repeat was not active; [ ] = dose if it differs, or a comment.

SMILES	CD40 NFkB inh
O=[N+]([O-])c1ccccc1S(=O)(=O)NCC1CCC(CNCC2CCc3ccccc3C2)CC1 (stereo not given)	6[25 µM]
COc1ccc2c3c([nH]c2c1)[C@@H](CO)N(C)CC31CN(C(=O)C2CC2)C1	2[25 µM]
Cn1cnc([N+](=O)[O-])c1Cl	12
COc1ccc(Nc2ncccc2C(=O)NCc2ccccc2)cc1	12
O=C(Nc1ccc(C(F)(F)F)cc1)Nc1ccc2c(c1)[C@H]1C[C@H](CC(=O)N3CCc4ccccc4C3)O[C@@H](CO)[C@H]1O2	6[25 µM]
C[C@H]1CN([C@@H](C)CO)C(=O)c2cc(-c3cccc(C#N)c3)cnc2O[C@@H]1CN(C)C(=O)C1CCOCC1	-18[25 µM]
Cn1c(=O)[nH]c(=O)c2c1nc(N1CCCCCC1)n2CCOc1ccccc1	14
Cc1cccc(OCCCC(=O)NNC(=O)c2ccncc2)c1	6
O=C(Nc1nc2c(s1)CCCC2)Oc1ccccc1	-32
C[C@@H]1CCCCO[C@@H](CN(C)Cc2ccc(Cl)c(Cl)c2)[C@H](C)CN([C@@H](C)CO)C(=O)c2cc(NS(=O)(=O)c3cccs3)ccc2O1	39[25 µM]
N#Cc1cccc(-c2ccc3c(c2)[C@@H]2[C@@H](CCN2C(=O)CN2CCOCC2)[C@H](CO)N3)c1	-12[25 µM]
Cc1cc(C(=O)N/N=C/c2ccc[nH]2)n[nH]1	-34
COc1ccc(C(=O)C(=NN)c2ccccc2)cc1	-10
CCN(CC(=O)Nc1c(F)cccc1F)C(=O)/C=C/c1ccc(C)o1	84*
Oc1cc2c(cc1C(c1ccc(Br)cc1)N1CCCC1)OCO2 (stereo not given)	86*
COc1ccc(C(=O)N2C[C@@H]3[C@H](c4ccccc42)[C@@H](CO)N3Cc2ccccc2Cl)cc1	11[25 µM]
COc1cc(C)nc(Oc2ccc(=O)[nH]n2)n1	8
O=C(c1ccccc1)c1ccc(OCC(O)CNCc2ccc(F)cc2)cc1 (stereo not given)	10
CC(C)C(NC(=O)CN1C(=O)c2ccccc2S1(=O)=O)C(C)C	-1
CCCCCCc1nnc(NC(=O)OCC)s1	-5
COc1ccccc1C(=O)NCC(=O)NCCCN1CCOCC1	-1
CCCCn1c(N)c(N(CCOC)C(=O)c2oc3ccc(OCC)cc3c2C)c(=O)[nH]c1=O	11
NC(=S)NN=Cc1nccc2c(C(F)(F)C(F)(F)C(F)(F)F)cccc12	31
CN(C)CC(=O)N1[C@H](CO)[C@@H](c2ccc(-c3ccccc3F)cc2)[C@@H]1C#N	3
O=C(Nc1ccccn1)c1ccc2c(c1)OCCO2	-2
SMILES	CD40 NFkB inh
CNc1nnc(CSc2nc(C)cc(C)n2)s1	20
Nc1ccc(C(=O)NNC(=O)C2COc3ccccc3O2)cc1[N+](=O)[O-] (stereo not given)	2
CN(C(=O)CSc1ncnc2sccc12)C1CCS(=O)(=O)C1 (stereo not given)	9
O=C(CN1C(=O)NC2(CCc3ccccc32)C1=O)Nc1cccc(Cl)c1 (stereo not given)	-1
Cc1ccc(S(=O)(=O)N(C)C)cc1NC(=O)COC(=O)COc1ccc2c(c1)CCC2	-1
C[C@@H]1CCCCO[C@@H](CN(C)CC2CCCCC2)[C@@H](C)CN([C@H](C)CO)C(=O)c2cc(NC(=O)Nc3ccc(C(F)(F)F)cc3)ccc2O1	5[25 µM]
COc1ccc(NC(=O)N2C[C@@H]3N[C@H](C2)C3c2ccc(-c3cccc(F)c3)cc2)cc1 (stereo not given in full)	-5[25 µM]
CCSc1nnc(-c2cccnc2)n1Cc1ccco1	9
C[C@@H]1CN([C@H](C)CO)C(=O)c2c(c3ccccc3n2C)-c2ccccc2CO[C@H]1CN(C)C(=O)Nc1cccc(F)c1	5
O=S(=O)(c1ccc2c(c1)OCCO2)N1CCN(Cc2ccc3c(c2)OCO3)CC1	-1
O=C(C1CCOCC1)N1C[C@H]2[C@@H](c3ccccc31)[C@H](CO)N2C(=O)Cc1ccccn1	-6[25 µM]
Cc1ccccc1CSc1nc2c(c(=O)[nH]1)CCC2	7
C[C@H]1CCCCO[C@H](CN(C)C(=O)C2CCCCC2)[C@@H](C)CN([C@@H](C)CO)C(=O)c2cc(NS(=O)(=O)c3ccccc3)ccc2O1	14[25 µM]
CC1(C)CC[C@]2(C(=O)n3ccnc3)CC[C@]3(C)[C@H](C(=O)C=C4[C@@]5(C)C=C(C#N)C(=O)C(C)(C)[C@@H]5CC[C@]43C)[C@@H]2C1	92*
Cc1sc2nc(CSCC(=O)N(CCC#N)c3ccccc3F)[nH]c(=O)c2c1C	1
Cc1ccc(S(=O)(=O)N2CCN(c3ccc4nnc(-c5ccccc5)n4n3)CC2)cc1	-3
NCC[C@@H]1CC[C@@H](NC(=O)Cc2ccncc2)[C@@H](CO)O1	-2[25 µM]
Cc1nc2ccccc2nc1OCC(=O)Nc1ccc(F)cc1	6
CCC(=O)N(C)C[C@@H]1[C@@H](c2ccc(C3=CCCCC3)cc2)[C@H](CO)N1C(=O)CC	-9[25 µM]
CN(C)c1ccc(C=c2c3cc([N+](=O)[O-])ccc3n3c2cc(-c2ccccc2)[n+]3C)cc1	91*
CC(=O)Nc1ccc(S(=O)(=O)N(CCCN2CCOCC2)Cc2cccs2)cc1	3
C[C@H](NC(=O)[C@@H]1[C@@H](CO)[C@@H]2Cn3c(cccc3=O)[C@@H]2N1CC1CCCC1)c1ccccc1	-1
O=C1/C(=C\c2ccc(Cl)c(Cl)c2)CN(C(=O)CCN2CCOCC2)C/C1=C/c1ccc(Cl)c(Cl)c1	74*
C[C@@H]1CN([C@H](C)CO)C(=O)c2c(c3ccccc3n2C)-c2ccccc2CO[C@@H]1CN(C)C(=O)Nc1cccc(C(F)(F)F)c1	20[25 µM]
FC(F)(F)c1cnc(-c2cnc3c(-c4ccc(Cl)cc4)cnn3c2)c(Cl)c1	0
SMILES	CD40 NFkB inh
CCSc1ccc(-c2cc(NC=O)c3ncc(-c4cccc(C(=O)N(C)C)c4)n3c2)cc1	51*
CCCn1c(C)cc(C(=O)CN2C(=O)c3ccccc3S2(=O)=O)c1C	53*
O=C(c1cc2ccccc2s1)N1CCOCC1	-7
Cc1cc(C)n2nc(SCC(=O)N(CCC#N)c3ccccc3F)nc2n1	0
COc1ccc(-c2nc(C#N)c(NCc3ccco3)o2)cc1	-112
Cc1ccc(S(=O)(=O)N2[C@@H]3CNC[C@H]2C3c2ccc(/C=C/c3ccccc3)cc2)cc1 (stereo not given in full)	-15[25 µM]
N#C[C@@H]1[C@@H](c2ccccc2C2=CCCCC2)[C@H](CO)N1S(=O)(=O)c1ccccc1	6[25 µM]
C[C@H](CO)N1C[C@H](C)[C@@H](CN(C)Cc2ccccc2)OCc2ccccc2-c2ccccc2C1=O	7
NCC(O)COCCC12CC3CC(CC(C3)C1)C2 (stereo not given)	15
COc1cccc(C(=O)Nc2ccc3c(c2)C(=O)N(C)[C@H]2CC[C@@H](CC(=O)N[C@@H](C)c4ccccc4)O[C@H]2CO3)c1	38[25 µM]
COc1ccc(CCNC(=O)c2cccc(S(=O)(=O)N3CCCC3)c2)cc1	5
COc1ccccc1C(=O)NC(=O)COC(=O)c1ccc(Cl)cc1[N+](=O)[O-]	-3
COc1ccc(C#Cc2ccc([C@@H]3[C@H]4CN(C(=O)c5ccncc5)CCCCN4[C@H]3CO)cc2)cc1	-16[25 µM]
Cc1ccc2c(=O)c3ccccc3n(CCCN)c2c1C	79*[25 µM]
O=C1c2sc3nc4ccccc4n3c2C(=O)N1c1ccccc1Cl	52*
C[C@@H]1CN([C@@H](C)CO)C(=O)c2c(c3ccccc3n2C)-c2ccccc2CO[C@H]1CN(C)Cc1cccc(C(=O)Nc2ccccc2N)c1	60*[25 µM]
CCOc1ccc(S(=O)(=O)Nc2cccc(C(=O)NCCCN3CCCC3=O)c2)cc1	13
CCCCC[C@H](O)/C=C/[C@@H]1[C@@H](C/C=C\CCCC(=O)OC)[C@@H](O)C[C@H]1O	45*
O=C(C[C@H]1C[C@@H]2c3cc(NC(=O)Nc4ccccc4F)ccc3O[C@@H]2[C@@H](CO)O1)NCc1ccc2c(c1)OCO2	-11[25 µM]
C[C@H](CO)N1C[C@H](C)[C@H](CN(C)S(=O)(=O)c2ccc(Cl)cc2)Oc2c(NC(=O)Nc3ccc(F)cc3)cccc2C1=O	85*[25 µM]
COc1ccc(C=C(C(=O)c2ccccc2)C(=O)c2ccccc2)cc1	-99

High-throughput results deposited in PubChem BioAssay by Broad Institute.
